Assay results reported in the supplement of paper PMC6555819.

What was measured:
Experiment in all cases: PBM binding z-score (relative to random genomic background probes); higher = stronger binding; sequences stand for … in GC…GCGATTGACAGCGTAGAATGAAGG
[1] = test system: FXR:RXRa (NR concentration 270 nM, RXRa partner concentration 90 nM)
How it was run: (§1)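 Binding z-scores were set against random background probes. The data came from custom Agilent 4×180K protein-binding microarrays carrying double-stranded probes with 34-nt variable regions, incubated 1 h with ligand-free nuclear receptor dimers. Partner-specific antibodies detected binding, and scanned fluorescence was regression-normalized.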

[2] = test system: LXRa:RXRa (NR concentration 270 nM, RXRa partner concentration 90 nM)
How it was run: as §1

[3] = test system: LXRa homodimer (NR concentration 270 nM)
How it was run: as §1

[4] = test system: LXRb:RXRa (NR concentration 270 nM, RXRa partner concentration 90 nM)
How it was run: as §1

[5] = test system: LXRb homodimer (NR concentration 270 nM)
How it was run: as §1

[6] = test system: PPARa:RXRa (NR concentration 270 nM, RXRa partner concentration 90 nM)
How it was run: as §1

[7] = test system: PPARg:RXRa (NR concentration 180 nM, RXRa partner concentration 90 nM)
How it was run: as §1

[8] = test system: PPARg:RXRa 270nM:90nM, anti-RXR (NR concentration 270 nM, RXRa partner concentration 90 nM)
How it was run: as §1

[9] = test system: PPARg:RXRa 30nM:10nM, anti-RXR (NR concentration 30 nM, RXRa partner concentration 10 nM)
How it was run: as §1

[10] = test system: PPARg:RXRa 90nM:30nM, anti-RXR (NR concentration 90 nM, RXRa partner concentration 30 nM)
How it was run: as §1

[11] = test system: PPARg:RXRa DBDmut IVT, anti-RXR (DBD mutation: RXRa K156A/R161A, NR concentration 270 nM, RXRa partner concentration 90 nM)
How it was run: as §1

[12] = test system: PPARg:RXRa IVT, anti-PPARg (NR concentration 270 nM, RXRa partner concentration 90 nM)
How it was run: as §1

[13] = test system: PPARg DBDmut:RXRa IVT, anti-PPARg (DBD mutation: PPARg1 K132A/R137A, NR concentration 270 nM, RXRa partner concentration 90 nM)
How it was run: as §1

[14] = test system: PPARg DBDmut IVT, anti-PPARg (DBD mutation: PPARg1 K132A/R137A, NR concentration 270 nM)
How it was run: as §1

[15] = test system: PPARg homodimer (NR concentration 180 nM)
How it was run: as §1

[16] = test system: PXR:RXRa (NR concentration 270 nM, RXRa partner concentration 90 nM)
How it was run: as §1

[17] = test system: PXR homodimer (NR concentration 270 nM)
How it was run: as §1

[18] = test system: RARa:RXR (NR concentration 270 nM, RXRa partner concentration 90 nM)
How it was run: as §1

[19] = test system: RARa homodimer (NR concentration 270 nM)
How it was run: as §1

[20] = test system: RARb:RXRa (NR concentration 270 nM, RXRa partner concentration 90 nM)
How it was run: as §1

Sequence	PBM binding z-score [1]	PBM binding z-score [2]	PBM binding z-score [3]	PBM binding z-score [4]	PBM binding z-score [5]	PBM binding z-score [6]	PBM binding z-score [7]	PBM binding z-score [8]	PBM binding z-score [9]	PBM binding z-score [10]	PBM binding z-score [11]	PBM binding z-score [12]	PBM binding z-score [13]	PBM binding z-score [14]	PBM binding z-score [15]	PBM binding z-score [16]	PBM binding z-score [17]	PBM binding z-score [18]	PBM binding z-score [19]	PBM binding z-score [20]
CCTAGCAGGCCAGGGTCACTCCAGCATTTCGCTT	1.55	1.25	-0.465	1.65	-0.731	2.73	0.332	1.25	-0.559	0.667	0.422	1.18	-1.53	-1.63	1.15	2.12	-0.229	2.93	0.279	2.47
GCATATAGGTAATACAAGGAGAAAGTCCGATTGT	0.156	-0.0258	-0.258	-0.357	-0.633	0.37	1.06	0.421	0.217	0.104	3.9	2.35	0.451	1	-0.266	-0.205	0.00189	0.277	0.43	-0.406
AGAATGAGGTTGTTAAGATCAGGGAATTGCGGTC	0.00995	0.0148	-0.0695	-0.0376	-0.0779	0.298	0.171	0.206	-0.197	-0.0831	0.255	-0.103	-0.954	-0.016	0.112	0.362	0.179	0.0989	-0.0651	0.173
CCTACTGGGCCATTCAGGGGTCATTGATCATATG	3.39	3.59	3.43	4.16	-0.118	4.49	2.95	3.73	1.27	2.64	3.55	4.44	-0.679	-0.364	2.13	5.18	1.05	5.59	0.603	3.03
GCTTATGGGTCAAAGGTTATAGCATGAATAGAAT	6.45	5.27	0.469	5.46	0.477	6.76	11.9	10.1	10.2	11	7.1	7.2	2.03	2.31	2.17	5.71	0.209	7.4	1.13	4.41
TAGCCTAGGCCATTGGGCCAGTATAGTACGCATC	-0.681	-0.881	-0.612	-0.883	-1.27	-1.09	0.237	-0.512	-0.597	-0.438	-0.378	0.553	-1.56	-0.875	-1.33	-0.947	-0.712	-0.936	-0.489	0.356
GATACAGGGTCAGTTAGAGGCCAGAGTATGGAAA	4.02	2.54	0.247	2.39	0.0768	3.64	2.24	2.27	0.448	1.45	1.02	1.82	0.545	0.433	2.89	2.85	1.17	3.86	0.673	3.77
